Bioassay records (PubChem)
A340 absorber: compound light absorbance at 340 nm, profiling panel, artefact control, biochemical, MLSMR library, data from PS, PMK, MK assays | compound absorbance at 340 nm, fold over control | fold change at 10 µM | 65,000 tested, under 10 active;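 active = at 10 µM dose, initial 340 nm absorbance at least 2 fold that of control wells; inactive = change under 2 fold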;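 also: initial absorbance extrapolated from kinetic A340 decline of NADH oxidation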
Fluor 339 460: intrinsic fluorescence of library compounds, ex339/em460 – biochemical, MLSMR library, data from DPM-DC assay, artefact control, profiling panel | AID 709, 2007 | fluorescence fold increase at 10 µM | actives 5.5% (n = 65,000) | compound autofluorescence, ex339/em460 nm, NADH buffer; stronger effect = higher value; 1 = no-compound wells, NADH background;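 active = at 10 µM, mean starting fluorescence two-fold or more over control wells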;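 also: signal is the first read of a kinetic run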
NADH coupling: inhibitors of PK/LDH coupling enzymes, profiling panel, artefact control, biochemical, MLSMR library | coupled PK/LDH NADH assays, four targets | IC50, µM (doses to about 10 µM) | actives 0.02% (n = 65,000) | AID 774, 2007;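 active = single-dose screening hits from any of four coupled enzyme assays that gave an IC50 when retested across doses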;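 also: the DPM-DC format reads NADH fluorescence rather than 340 nm absorbance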
DPM-DC inhibit: S. pneumoniae DPM-DC inhibitors, primary screen, biochemical, PK/LDH-coupled NADH fluorescence; purified DPM-DC; calls only at 10 µM; actives 0.49% (n = 65,000); AID 556, 2006;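 active = the 320 compounds with the highest percent inhibition in the single-dose primary screen, excluding strongly autofluorescent ones, cut at about 32% in these data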;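 also: kinetic rate of NADH fluorescence loss reporting ADP formed by the decarboxylase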
MK inhibit: S. pneumoniae MK inhibitors, primary screen, biochemical, PK/LDH-coupled NADH absorbance | actives 0.48% (n = 65,000) | purified MK, PK/LDH-coupled NADH absorbance 340 nm | inhibition, % at 10 µM | mevalonate kinase [Streptococcus pneumoniae D39] | AID 555, 2006;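 active = ranked among the strongest by inhibition in the single 10 µM screen, a fixed top-ranked set picked for dose follow-up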
PMK inhibit: S. pneumoniae PMK inhibitors, primary screen, biochemical, mevalonate pathway, pilot trial included | AID 539, 2006 | phosphomevalonate kinase (Streptococcus pneumoniae D39) | actives 0.49% (n = 65,000) | inhibition, % at 10 µM | purified PMK, PK/LDH-coupled NADH absorbance 340 nm;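 active = top-ranked compounds by inhibition in the single 10 µM screen, taking a fixed number of the strongest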
Each line names hits and unclear results; the compound was inactive in the other large screens. This is a sample that favours compounds with a hit; in the whole collection about 6.3% have one here.

COc1cc(-c2noc(-c3cccs3)n2)cc(OC)c1OC	none
CN(C)c1ccc(CNCCC2(O)CCOC(C)(C)C2)cc1 (configuration not stated)	MK inhibit 41, PMK inhibit 61
c1ccc2c(c1)[nH]c1c(N3CCOCC3)ncnc12	none
COCCNC(=O)C(c1ccc(C)o1)N(Cc1ccc(OC)cc1)C(=O)Cn1nnc2ccccc21 (configuration not stated)	PMK inhibit 25
O=C(CSc1ccc2nnc(-c3ccccc3)n2n1)N1CCCCC1	Fluor 339 460 2.2
COc1cccc2cc3c(=O)n(-c4ccccc4)nc-3oc12	DPM-DC inhibit active
CC(Oc1ccc2oc(-c3ccccc3)c(C(=O)O)c2c1)C(=O)O (configuration not stated)	Fluor 339 460 2.4 (not shown: DPM-DC inhibit)
CC1(C)C(=O)OC(c2c(F)c(F)c(F)c(F)c2F)C2(CCCCC2)C1=O (configuration not stated)	none
CC1CN=C(c2cccn2Cc2ccc(F)cc2Cl)O1 (configuration not stated)	none
CC(C)c1nc(N2CCOCC2)c(C#N)c2c1CCC2	Fluor 339 460 2
O=C(NCC(=O)N(c1ccc2c(c1)OCCO2)C(C(=O)NC1CCCC1)c1ccco1)c1ccco1 (configuration not stated)	none
CCCC(=O)Nc1ccc(-c2nc3cc(C)ccc3o2)cc1	Fluor 339 460 2.3 (not shown: DPM-DC inhibit)
CCn1nc(NC(=O)c2ccco2)c2cc3ccccc3nc21	none
C=CCSc1nc(C)c(CC(=O)OCC(C)C)c(=O)[nH]1	none
COc1ccccc1NC(=O)CSc1nc(O)cc(=O)n1-c1ccccc1OC	DPM-DC inhibit active
O=C(c1cc2c(ccc3ccccc32)oc1=O)N1CCN(CCO)CC1	Fluor 339 460 2.1 (not shown: DPM-DC inhibit)
O=c1c2c3nc4ccccc4nc3n(Cc3ccccc3)c2ncn1Cc1ccco1	Fluor 339 460 3.28
NC(=O)c1cnn2c(C(F)(F)F)cc(-c3ccccc3)nc12	Fluor 339 460 2.1
CN(Cc1ccccc1)c1nc2c(c(=O)[nH]c(=O)n2C)n1CCOc1ccccc1	none
OCCN(CCO)c1ncnc2c1sc1nc(N3CCOCC3)c3c(c12)CCCC3	none
N#Cc1nc(-c2ccco2)oc1N1CCN(Cc2ccccc2)CC1	none
COc1ccc(-c2nnc3ccc(SCC(=O)N4CCCC4)nn23)cc1	none
O=c1[nH]c2cc3c(cc2cc1CN(Cc1ccccc1)Cc1nnnn1Cc1ccco1)OCCO3	Fluor 339 460 2.5
Cc1cccn2c(=O)c(C=NCc3ccccc3)c(NCCO)nc12	Fluor 339 460 3.6
CCN(CC)c1ccc(C(=O)OCC(=O)N2CCN(c3ccccc3)CC2)cc1	none
Cc1nc2c(c(=O)n1Cc1ccccc1Cl)c1nc3ccccc3nc1n2Cc1ccco1	Fluor 339 460 2.33
O=C(NCc1ccccc1Cl)c1cnn2cccnc12	Fluor 339 460 2.2
COc1ccc(-c2nc3nc(C)cc(C)n3n2)cc1	Fluor 339 460 3.7 (not shown: DPM-DC inhibit)
COC(=O)c1ccc(COc2ccc3c4c(c(=O)oc3c2)CCC4)o1	Fluor 339 460 2.5, DPM-DC inhibit active
CCCn1nc(NC(=O)c2ccco2)c2cc3ccc(C)cc3nc21	Fluor 339 460 3.9 (not shown: DPM-DC inhibit)
COC(=O)c1cccc(NC(=O)c2nn(C)c(=O)c3ccccc23)c1	none
CCCS(=O)(=O)N1CCCC(C(=O)N2CCOCC2)C1 (configuration not stated)	none
CCCCSc1nc(C)c(CC(=O)O)c(=O)[nH]1	none
Cc1csc2ncc(C(=O)NCc3ccccc3Cl)c(=O)n12	Fluor 339 460 2.1 (not shown: DPM-DC inhibit)
Cc1ccc(CNC(=O)CCS(=O)(=O)c2cccc3nonc23)cc1	none
COC(=O)c1ccc(C(=O)OC)c(NC(=O)c2oc(C)nc2C)c1	none
COc1ccc(-c2nc(N3CCOCC3)nc3n[nH]c(N)c23)cc1	none
COc1cc2cc3c(N)c(C(=O)NCc4ccco4)sc3nc2cc1OC	none
Fc1ccc(-c2cc3nc(-c4ccccc4)cc(N4CCN(CCN5CCOCC5)CC4)n3n2)cc1	Fluor 339 460 3.7 (not shown: DPM-DC inhibit)
COC(=O)c1c(C#N)c(N)nc2c1CCC2	Fluor 339 460 2.97 (not shown: DPM-DC inhibit)
COc1cc2cc(CN(CCN3CCCC3)C(=O)Nc3ccc(F)cc3)c(=O)[nH]c2cc1OC	Fluor 339 460 3.1 (no result: MK inhibit)
CCN(CC)C(=O)Cn1nc(-c2ccccc2O)nc1SCC(=O)Nc1ccc(OC)cc1	none
O=C(Nc1c(-c2ccccc2)nc2sccn12)c1ccccc1	PMK inhibit 40
COc1ccc2cc(CN(Cc3cccnc3)Cc3nnnn3Cc3ccccc3)c(=O)[nH]c2c1	none
COC(=O)C1=CN(CC2CCCO2)C=C(C(=O)OC)C1c1ccsc1 (configuration not stated)	Fluor 339 460 2.1 (not shown: DPM-DC inhibit)
CCCNC(=O)c1c(C)cc(=O)oc1C	Fluor 339 460 2.06
CCOC(=O)C1=C(N)OC2=C(C(=O)CCC2)C1c1ccccc1OCC (configuration not stated)	none
CCOC(=O)c1cc2sccc2n1CC(=O)N1CCCC1	none
COCCNC(=O)c1c(N)sc2c1CCCC2	Fluor 339 460 2.1
CCCC(=O)N1CCN(S(=O)(=O)c2cc(Cl)ccc2OC)CC1	Fluor 339 460 5.1 (not shown: DPM-DC inhibit)
CCOCCCn1c(=N)c(C(=O)NCCN2CCOCC2)cc2c(=O)n3cccc(C)c3nc21	Fluor 339 460 5.2 (not shown: DPM-DC inhibit)
CCOc1cc(NC(=O)c2ccco2)c(OCC)cc1NC(=O)c1cc(OC)c(OC)c(OC)c1	Fluor 339 460 4 (not shown: DPM-DC inhibit)
COc1ccc(-c2nc(-c3ccncc3)no2)cc1OC	none
O=C(C1CCN(c2ccc(N3CCOCC3)nn2)CC1)N1CCN(c2ccc(F)cc2)CC1	Fluor 339 460 4.8 (not shown: DPM-DC inhibit)
CCOC(=O)c1nnn(-c2nonc2N)c1-c1cccs1	none
CN1CCc2c(sc3c2c(=O)n(-c2ccccc2)c2nnc(SCc4ccc(F)cc4)n32)C1	PMK inhibit active
CC(C)NC(=O)CCNC(=O)c1ccc(F)cc1	none
c1ccc(Cn2nnc3c(Nc4ccc5c(c4)OCO5)nc(C4CC4)nc32)cc1	Fluor 339 460 3.68 (not shown: DPM-DC inhibit)
CS(=O)(=O)N(CC(=O)NCc1ccco1)c1ccc(Cl)c(C(F)(F)F)c1	none
COc1cccc(C(=O)N2CCN=C2SCc2cccnc2)c1OC	none
